Data reported in PubChem BioAssay (EPA / NIEHS).
“And” between values parts separate entries of the source, which are not always exact repeats. Equal entries are not always repeated. Inconclusive results are not listed. A structure can be active in one record and inactive in another. The source made the active and inactive calls. Rule for the calls, unless noted: active = hit-call score of the fitted dose curve at least 0.9, where 1 is the maximum; inactive = score below 0.9.

Experiments:
[1] = CCTE_Mundy_HCI_hNP1_Pro_ResponderAvgInten: CCTE's Proliferation Assay in human neuroprogenitor cells, Mundy Lab (AID 2284224; active = hit-call score of the fitted dose curve at least 0.9, where 1 is the maximum;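 note: human neural progenitor cells hNP1 derived from WA09 embryonic stem cells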)
In short: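 Human neuroprogenitors (hNP1, WA09 lineage) receive test chemical after 40 to 44 hours of attachment. A four-hour BrdU pulse begins twenty hours later, followed by fixation and high content imaging; signal is referenced to DMSO controls.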

[2] = BSK_BT_PBMCCytotoxicity: PBMC Cytotoxicity Assessment in the BioMAP Diversity Plus: BT Assay (AID 2284225); details: primary human B cells with PBMC;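 note: PBMC viability measured by Alamar Blue dye reduction fluorescence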
In short: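 PBMC (75,000/well) pretreated with compound 1 h, then activated with SEB and TSST-1 (20 ng/mL each final), incubated 90 h; Alamar Blue added 6 h, fluorescence read at 546/580 nm. Fitted relative to DMSO.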

[3] = read-out: Secreted IgG (sIgG), gene 3500; assay: BSK_BT_sIgG: BioMAP Diversity Plus: BT Assay for Secreted IgG (sIgG) Biomarker Activity (AID 2284226); details: primary human B cells with PBMC
In short: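 Read-out: ELISA for secreted IgG after 24 h of chemical exposure in a B cell plus PBMC co-culture. Values reflect upward-direction fitting against DMSO negative controls.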

[4] = BSK_BT_Bcell_Proliferation: Viability Assessment in the BioMAP Diversity Plus: BT Assay for B cell Proliferation (AID 2284227); details: primary human B cells with PBMC
In short: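 Read-out is absorbance at 560 nm from sulforhodamine B staining of total protein, reflecting relative cell numbers in a human B cell and PBMC co-culture after 72 h of chemical exposure. Values were referenced to DMSO.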

[5] = read-out: Interleukin 6 (IL6), IL6 (gene 3569); assay: BSK_BT_xIL6: BioMAP Diversity Plus: BT Assay for Interleukin 6 (IL6) Biomarker Activity (AID 2284228); details: primary human B cells with PBMC
In short: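 IL-6 secretion measured (Luminex xMAP) in human primary B cell + PBMC co-culture at 24 h of chemical exposure; DMSO served as negative control and activity baseline, with curves fitted for increase.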

[6] = read-out: Interleukin 17A (IL17A), IL17A (gene 3605); assay: BSK_BT_xIL17A: BioMAP Diversity Plus: BT Assay for Interleukin 17A (IL17A) Biomarker Activity (AID 2284229); details: primary human B cells with PBMC
In short: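 Human primary B cells plus PBMC, treated 24 h with chemicals; supernatant IL-17A quantified on Luminex xMAP beads. Gain of signal over DMSO control scored as activity.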

[7] = read-out: Tumor necrosis factor (Homo sapiens) (UniProt P01375); assay: BSK_BT_xTNFa: BioMAP Diversity Plus: BT Assay for Tumor necrosis factor alpha (TNF-alpha) Biomarker Activity (AID 2284230); details: primary human B cells with PBMC
In short: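 Human primary co-culture of B cells and peripheral blood mononuclear cells; TNF-alpha in supernatant, 24 h post-dose, Luminex multiplex; DMSO = baseline.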

[8] = read-out: Vascular cell adhesion molecule 1 (VCAM1), VCAM1 (gene 7412); assay: BSK_MyoF_VCAM1: BioMAP Diversity Plus: MyoF Assay for Vascular cell adhesion molecule 1 (VCAM1) Biomarker Activity (AID 2284231); details: primary human lung fibroblasts
In short: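 VCAM-1 levels, lung fibroblasts, ELISA, 24 h exposure, increase scored relative to DMSO.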

Measured: AC50

Tumor necrosis factor (Homo sapiens), sequence (P01375 whole entry, looked up): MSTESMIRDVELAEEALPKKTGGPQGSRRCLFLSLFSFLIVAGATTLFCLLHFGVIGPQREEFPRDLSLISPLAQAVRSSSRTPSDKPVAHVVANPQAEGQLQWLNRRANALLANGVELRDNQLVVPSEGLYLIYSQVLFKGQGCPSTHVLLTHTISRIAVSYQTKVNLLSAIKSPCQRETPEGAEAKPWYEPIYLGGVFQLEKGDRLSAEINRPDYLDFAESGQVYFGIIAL

C=C(C)C(=O)OCC(F)(F)C(F)(F)C(F)(F)F
inactive: [1] | [2] | [3] | [4] | [5] | [6] | [7] | [8]
active: [4] 2.27 µM

O=C(O)C(F)(F)C(F)(F)OC(F)(F)F
inactive: [1] | [2] | [3] | [4] | [5] | [6] | [7] | [8]

CC(=O)Nc1ccc(N=Nc2cc(C)ccc2O)cc1
inactive: [2] | [4] | [6] | [7]
active: [3] 9.61 µM | [5] 0.016 µM | [8] 20 µM

CCCCCCCCCCCCCCCC[N+](C)(C)Cc1ccccc1
active: [2] 5.2 µM | [3] 0.274 µM | [4] 2.44 µM | [5] 9.92 µM | [6] 2.84 µM | [7] 5.5 µM | [8] 2.1 µM

O[Si](c1ccccc1)(c1ccccc1)c1ccccc1
inactive: [2] | [5] | [8]
active: [3] 14.1 µM | [4] 27.3 µM | [6] 28.9 µM | [7] 38.2 µM

FC(F)(F)C(F)(F)CNCC(F)(F)C(F)(F)F
inactive: [2] | [3] | [4] | [5] | [6] | [7] | [8]

O=C(O)C(F)(F)C(F)(F)C(F)F
inactive: [2] | [3] | [4] | [5] | [6] | [7] | [8]

O=C(O)C(F)(F)C(F)(F)C(F)(F)C(F)(F)C(F)(F)C(F)(F)C(F)(F)C(F)(F)C(F)(F)C(F)F
active: [2] 22.9 µM | [4] 16.4 µM | [8] 21.5 µM and 23.5 µM
inactive: [2] | [3] | [4] | [5] | [6]

O=C(O)C(F)(F)C(F)(F)C(F)(F)F
inactive: [1] | [2] | [3] | [4] | [5] | [6] | [7] | [8]

OCC(F)(F)C(F)(F)C(F)(F)C(F)F
inactive: [2] | [3] | [4] | [5] | [6] | [7] | [8]

FC(F)(F)C(F)(F)C(F)(F)C(F)(F)C(F)(F)C(F)(F)C(F)(F)Br
inactive: [2] | [3] | [4] | [5] | [6] | [7] | [8]

CCN(CC)c1ccc2c(C)cc(=O)oc2c1
inactive: [2] | [4] | [6] | [7] | [8]
active: [3] 28.3 µM | [5] 10.9 µM

OCC(F)(F)C(F)(F)C(F)(F)F
inactive: [2] | [3] | [4] | [5] | [6] | [7] | [8]

O=P(O)(O)OCCC(F)(F)C(F)(F)C(F)(F)C(F)(F)C(F)(F)C(F)(F)F
active: [5] 21.9 µM and 19.9 µM | [6] 20.2 µM
inactive: [2] | [3] | [4] | [6] | [7] | [8]

FC(F)(F)C(F)(F)C(F)(F)C(F)(F)C(F)(F)C(F)(F)CCS
inactive: [2] | [3] | [4] | [5] | [6] | [7] | [8]

CS(C)(=O)=O
inactive: [2] | [3] | [4] | [5] | [6] | [7] | [8]
